According to the supplement of paper PMC12632987:

T1: FBXL12, Q9NXK8
T1 chain: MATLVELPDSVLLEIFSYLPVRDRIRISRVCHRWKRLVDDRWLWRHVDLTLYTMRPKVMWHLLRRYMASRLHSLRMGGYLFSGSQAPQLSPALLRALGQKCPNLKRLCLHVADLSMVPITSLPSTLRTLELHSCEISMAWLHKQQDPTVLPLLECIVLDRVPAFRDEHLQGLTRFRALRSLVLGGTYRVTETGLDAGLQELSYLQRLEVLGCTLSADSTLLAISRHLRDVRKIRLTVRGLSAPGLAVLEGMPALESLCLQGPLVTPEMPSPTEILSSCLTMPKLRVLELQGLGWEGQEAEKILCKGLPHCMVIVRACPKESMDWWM

B1: FBXL12_hotspot_23_45 (protein)
chain: MRKLVITFAEAPDEEMVKATYYATKLALLAAEHGWEIVLRADNAVTGMAARIVAEAVEKRTGKKVEVIVKEDPSTKERAEKLAPKYEAAVEKAIAEVEAS
B2: FBXL12_hotspot_54_70 (protein)
chain: KVVTIRVRAETIEAARRTVETAVEIARGLREAGIEVEVELELEAEDVEAAARLAAEARHAFERIGARRIEVRLRLARPEDAPVFERLFAEELERLRREEE
B3: FBXL12_hotspot_24_51 (protein)
chain: QTITLVVRADLDLDPRDSPEEKRARLRAAVEGFLGSVETGIALADLMAARGRGAVDREAFEAAAAALLAAAEALGEADLAARVRAARARFLAAADRLEAA
B4: FBXL12_hotspot_52_65 (protein)
chain: MRTVELVLVLQGDDVEAARRLLDRGVAIAEGLKAAGVRVRVVIEYSGSLESVPAVVEAMRRFKALGAEVRVVVSDDPALAEARAALRAAAEELGAEFVVR
B5: FBXL12_hotspot_20_42 (protein)
chain: MLRLRVGVSEDVEANRGSLLRAAELVEAFADRLAAEFPELAEVIARLRETARRAREAAARLPGLSPEEARALVREMSEEIAEVVEEASRAAEAARARRAA
B6: FBXL12_hotspot_54_66 (protein)
chain: KTVTLVVRAETVEALRTTLATALAIAEGLLAAGITVRVEIRARSEDVLEATRLATRAAERLEALGAEDIRVEVEVETEEERREVERVAEEERRRERERRA
B7: FBXL12_hotspot_35_58 (protein)
chain: MRVVVVRFEGSSEEGALYMATAALLAQRVLGARVVVEIHPDESREVRIIAAALRHLAEGLSWEEIREELGLTEEEMERARELAERLRAEVERLAAELRAR
B8: FBXL12_hotspot_35_59 (protein)
chain: MRTVRVVFRGTSPEGARYMALAAALAAKELGARVEIEIDPNESREVRIIAGALMVLAEGRSLEEVVEELGLTEEEVEEMKRIAEELRKETERLAAELRAR
B9: FBXL12_hotspot_54_67 (protein)
chain: KTVTLVLRATTVEALRTTLATGVAIAKGLLAAGIRVRVVIRADSEDVLEATRIATRAAAELEALGAEDITVEIKVETEEEREEVEREAARVRAEAEAERA
B10: FBXL12_hotspot_52_64 (protein)
chain: MRTVTIRVRIESPDMAMARRTTETAAAIARGLAAAGVRVVLEVEAAHLEALRFATRELARVAAELGAELRVRVHPSLDPEEVERVYREALAEAEAEAAAA
B11: FBXL12_hotspot_23_48 (protein)
chain: MRTLVLSTRGVAPEDREAAARYAAEMIVAAGRAGWRVRVVLQDRESLELAALIAAMARLVTGAEVVVLTDAAEELERLMEERREEARRLVEEARARLDAE
B12: FBXL12_hotspot_54_68 (protein)
chain: KTVLLVVRATTVEALRRTLETAVAIAEGLLAAGHRVRVEIRVDSEDVLEATRLATRAAERLEALGAEDIRVEVRVETEEEKEEVERVAEETRREERERRA
B13: FBXL12_hotspot_59_71 (protein)
chain: MRRVVVRGDPEAALRQARALLEALLELLVRHEGTPQEPRLLELLESTYRELLRTARELGDEAAIAAARAAIEAAEKRLSPELAARLRAAVAAAEAAVEAE
B14: FBXL12_hotspot_54_69 (protein)
chain: KTVLIVVEAETLPALERSLATALEIARGLRAAGVRVEVRIRVRHPDVAAAAEAATRAAAEFRELGAERIEVEIETATEEDRERAEAARRETEARLAAEKA
B15: FBXL12_hotspot_23_47 (protein)
chain: MRTLVLSTFGTAPEDREASLEYAARLIVAAGRHGWRVVVVLEDRSSLELAATIAAMAKLVVGAEVVVKTDAEEELRELMERNRERAAELVAAAEAALAAE
B16: FBXL12_hotspot_23_50 (protein)
chain: MRELVLGIGGRPPEEQRAGALRAAELAAAFRPVADRIVVRLGPGVDGAVAAALRRVLEEDYGAEVLSETPEEAVPPEEVEALVAELRAAAEAAEARRRAA
B17: FBXL12_hotspot_35_61 (protein)
chain: MRVVRVVFEGTSVEGARYMALAALLAKEALGAKVEIELSPSESREVRVIAAALRMLAEGKSIEEVKEELGLSEEEVEEMKRLAEELRAETAELLAELKAR
B18: FBXL12_hotspot_23_46 (protein)
chain: MRTLVIHLTEQSPEEMVKATYYATKLAYLAVKHGWEVVLRASDAVTAMAARIIAEEIERRTGKEVRVEAEERPETAEEAEELRPRFEEAVRKAIEEVEAE
B19: FBXL12_hotspot_28_55 (protein)
chain: MKLEIRVRGPPEEVAKRILELVDAIVEVARQRKEELQRKVEEEGMPEEEARAELEENADRLLSALESLERNAESLPPELREEVLRRIREAREEIERIRKE
B20: FBXL12_hotspot_35_60 (protein)
chain: MRTVRVVFEGTSPEGARYMALAAALAARELGARVEVRLDPSESREVKVIAAALRVLAEGRPLEEVVEELGLTEEEIEEMEKILEELREEVERLSAELRAR
B21: FBXL12_hotspot_28_52 (protein)
chain: MKVEVRVSGDPEQVAAQLLALLEAMTKIAKELAKELKKTKETDPSKVEEKRKEAEEAAEKIRSMVESILRQAESLSPEQQAQVRAAAEETFKALEELEKT
B22: FBXL12_hotspot_35_57 (protein)
chain: MRTVVVQNAGSSLEGVRYAALAALVAVRVLGARLEVQISPDASREQRLILAAAEALASGRPLEEVVAERGLSEEELEEVRRIAEELRAEAERAVAELRAR
B23: FBXL12_hotspot_105_2 (protein)
chain: MARVRVGSTGPRALPLTVAGLAFAIYRGDEEEAERLRREAEALIAKRPAAEELRRLLEEAVALARALRAAAEAGDAAAAAAAAARLAAVIDELARLVEAE
B24: FBXL12_hotspot_20_43 (protein)
chain: MLLIRARLVGTREQMITTLRYAAAVVRALAERRRAANDATPEALALLEELARLYEEAAERLEAAPEEEWPAIRAATAAEQARLNERLEAELEAQERERAA
B25: FBXL12_hotspot_52_63 (protein)
chain: MRTVTIVVSVESPDMEMARRTTETAAAIAEGLAAAGVRVVLVVRAAHADALAFATRRLAEVAARLGAELRVETHPSLDPAEVAAIAAAARAAAAAAAAAA
B26: FBXL12_hotspot_28_53 (protein)
chain: MKRTVIVRGEPEQVGQQILALLEAITEQAKALKAQLEANKNGDPAVLAELKEKLAKLESILESLKEEAERIRPQLSPELQARIDAAIEAAEKALKAAKAV
B27: FBXL12_hotspot_23_49 (protein)
chain: MRTLRIHLVSRDPEQNRAAARYAAELATRAVLHGWRVVLSGDDRRTVAAAHAVARVVEEVTGKEVEVTEPLHPEEEPLAEELAEELRPVVEAAKAAELAA
B28: FBXL12_hotspot_109_3 (protein)
chain: KSVIVVLASGSPEHAETTFQTGVEIVKGLAEAGVKVGLLILTTKENEAIAEKALEEVKDYVAVSELVVFPTKEEFEAQLDKVKEEKIKRLEEKLEKLEEE
B29: FBXL12_hotspot_23_44 (protein)
chain: MRLLRISLVEKPPEELRAGALYQAEVAALAILEGWEVEIEAEHPEAVAAAHAIARALREVTGKEVKVSRPLKPEERPLAEELLPELIAAIRAAIAAHRAR
B30: FBXL12_hotspot_28_54 (protein)
chain: MKIEVKVSGPKEQVAQRILELLEALKQLVEELKKEYKEVKEKDPEKLPEFEKELEEKLEKIKSIAESLVKQAKELGEEAYKKAKEKAEEVKKAIEELKKA
B31: FBXL12_hotspot_28_56 (protein)
chain: AKRTVIVKGPPEQRAELMLKLAKAILEKSKELYKELKKVKDKDEEKVKELLEKLEKLADLAKSLLENAKKTLPKEYEEVVKEIEKLTKEVEKILKEAKKL
B32: FBXL12_hotspot_35_62 (protein)
chain: MRRVVVRFTSPTPEGARYMAVTALLASRELGAEVEIEVAPDASLEIRRIAAALYALVTGVPVSEALARFGLPESEAPAVEAEAERLRAEVDEELARLRAR

Molecular target: T1, FBXL12, Q9NXK8
Assay: median log2 fold change of GCK-ALFA target abundance (FLAG IP / Myc IP barcode read proportion) (log2 ratio); each designed protein is fused to an ALFA-tag nanobody in HEK293 cells to bring the named protein to FLAG-tagged glucokinase (GCK); Myc marks an untargeted standard; higher = target protein stabilised (more abundant)
Conditions: target protein: 3xFLAG-MCP-GCK-ALFA reporter; HEK293 landing pad (RPLP)
Protocol: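 LABEL-seq trans screen in HEK293 landing-pad cells. Each de novo designed 100-aa effector handle, binding the indicated effector (E3 ligase, DUB or autophagy protein), is fused to a constant NbALFA target handle and induced with 2 ug/mL doxycycline. A FLAG-MCP-GCK-ALFA target and a Myc-MCP standard reporter were transfected, and after 48 h circRNA barcodes were recovered by anti-FLAG and anti-Myc IP and sequenced. The value is the median across barcodes (at least 3 per design) of log2(FLAG/Myc read-proportion ratio), with the two transfection replicates pooled. Negative values mean degradation and positive values mean stabilisation of the target.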
For B1, the “median log2 fold change” value was -0.506. In the case of B2, the “median log2 fold change” value is reported as -0.0489. For B3, the “median log2 fold change” value was 0.0803. With B4 the “median log2 fold change” value was -0.218. For B5, the “median log2 fold change” value was 0.115. In the case of B6, the “median log2 fold change” value is reported as -0.267. In the case of B7, the “median log2 fold change” value is reported as -0.372. In the case of B8, the “median log2 fold change” value is reported as -0.274. In the case of B9, the “median log2 fold change” value is reported as -0.0916. With B10 the “median log2 fold change” value was -0.455. B11 was tested, and the “median log2 fold change” value was -0.469. In the case of B12, the “median log2 fold change” value is reported as -0.347. B13 was tested, and the “median log2 fold change” value was -0.323. With B14 the “median log2 fold change” value was -0.0113. In the case of B15, the “median log2 fold change” value is reported as -0.0403. With B16 the “median log2 fold change” value was 0.248. In the case of B17, the “median log2 fold change” value is reported as -0.36. For B18, the “median log2 fold change” value was -0.32. For B19, the “median log2 fold change” value was 0.147. B20 was tested, and the “median log2 fold change” value was -0.434. B21 was tested, and the “median log2 fold change” value was -0.0427. For B22, the “median log2 fold change” value was -0.0958. In the case of B23, the “median log2 fold change” value is reported as -0.835. For B24, the “median log2 fold change” value was -0.466. For B25, the “median log2 fold change” value was -0.889. B26 was tested, and the “median log2 fold change” value was 0.0582. With B27 the “median log2 fold change” value was -0.0469. In the case of B28, the “median log2 fold change” value is reported as 0.364. With B29 the “median log2 fold change” value was 0.0454. In the case of B30, the “median log2 fold change” value is reported as -0.418. For B31, the “median log2 fold change” value was -0.777. In the case of B32, the “median log2 fold change” value is reported as 0.1.
